Assay outcomes deposited in PubChem BioAssay by National Center for Advancing Translational Sciences (NCATS).
CtBP-E1A blk = CtBP/E1A binding inhibition | 0.49% of 340,000 active | AID 651724 | AlphaScreen GST-E1A/His-CtBP binding, 1536-well; stronger effect = lower value | activity change, % (no concentration beside the values); in the data active means activity change below about -65%; inconclusive means mostly about -30% to -63%; further: on the % scale 0 is the no-effect control and ±100 the full control effect
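Protein mix (5X: 125 nM each GST-E1A, His-CtBP) was incubated with pinned compound 2 h at 37 deg C in dark, in 50 mM Tris pH 8.0 buffer with 300 mM NaCl. Glutathione donor and nickel acceptor beads followed; AlphaScreen signal read after 1 h.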
Six1-Eya2 blk = Six1/Eya2 interaction inhibition | Q15475+O00167 | AlphaScreen GST-Six1/His-Eya2 binding, biochemical; stronger effect = lower value | activity change, % (concentration not given with the values) | 0.56% of 360,000 active | AID 651725; in the data active means activity change below about -65%; inconclusive means mostly about -30% to -63%; further: on the % scale 0 is the no-effect control and ±100 the full control effect
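Six1/Eya2 binding was read as AlphaScreen signal after compounds were pinned into GST-Six1 plus His-tagged Eya2 (5X stock 250/500 nM) in pH 8.0 Tris/NaCl/TCEP buffer, beads added, then incubated 1 h, 37 C, dark.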
RORgamma inh = inhibitors of mouse ROR gamma transcriptional activity; P51450; Drosophila S2 Gal4-RORgamma UAS-luciferase reporter, 20 h; Potency, µM (series often up to 53.6 µM), inactives show at the top dose activity change, negative = inhibition, actives largely listed as inhibitors; 5.4% of 310,000 active; AID 2551; further: potency means the concentration at half of the fitted maximal effect; on the % scale 0 is the no-effect control and ±100 the full control effect; nearly all actives have a fitted effect of over 60% in size
Target sequence (P51450 whole entry, looked up, the tested form may be a part): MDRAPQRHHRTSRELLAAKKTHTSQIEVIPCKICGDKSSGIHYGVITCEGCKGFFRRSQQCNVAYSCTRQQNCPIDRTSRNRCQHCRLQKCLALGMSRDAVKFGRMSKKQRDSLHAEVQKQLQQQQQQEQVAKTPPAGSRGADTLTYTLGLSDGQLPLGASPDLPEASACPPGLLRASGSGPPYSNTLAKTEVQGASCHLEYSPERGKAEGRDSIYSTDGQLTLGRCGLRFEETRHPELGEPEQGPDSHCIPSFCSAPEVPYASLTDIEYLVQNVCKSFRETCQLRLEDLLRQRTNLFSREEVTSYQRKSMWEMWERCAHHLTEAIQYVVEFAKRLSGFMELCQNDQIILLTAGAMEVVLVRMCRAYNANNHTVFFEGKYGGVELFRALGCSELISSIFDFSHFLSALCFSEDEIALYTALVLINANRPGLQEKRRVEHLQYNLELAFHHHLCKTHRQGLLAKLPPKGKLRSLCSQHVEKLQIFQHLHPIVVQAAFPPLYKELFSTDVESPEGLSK
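Drosophila S2 cells stably expressing Gal4-DBD/mouse RORγ fusion under metallothionein promoter plus UAS-luciferase; compound 1 h, then 700 uM CuSO4 induction for 20 h at ambient temperature; inhibition read as reduced luminescence.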
p53 reactivation = mutant p53 re-activation in reporter cells | H1299 p53-A138V BP100-luciferase reporter, luminescence, 24 h | AID 504706 | 0.063% of 320,000 active | Potency, µM (titrated, usually from 92.2 µM), for inactives: at the highest dose activity change, positive = activation, usual class: activators; further: potency means the concentration at half of the fitted maximal effect; % of control where 0% means no effect; nearly all actives have a fitted effect of over 45% in size
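H1299 (p53-null), stable ts p53-A138V + BP100-Luc; 1000 cells/well, Opti-MEM/10% FBS; cpd 4 pt, 1:5; 24 h, 37 deg C, 5% CO2; detection reagent 10 min RT; luminescence.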
VP16 counter = Gal4-VP16 reporter inhibition counter-screen; AID 2546; Potency, µM (highest dose often 53.6 µM), without a hit: top-dose activity, negative = inhibition, most hits filed as inhibitors; Drosophila S2 Gal4-VP16 UAS-luciferase, luminescence, 20 h; 3.5% of 310,000 active;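 further: Gal4-VP16 expression switched on by copper sulfate through the metallothionein promoter; potency means the concentration at half of the fitted maximal effect; on the % scale 0 is the no-effect control and ±100 the full control effect; nearly all actives have a fitted effect of over 50% in size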
Starred values were filed as active, the others as inactive; ? = inconclusive; . = no result shown; [ ] = dose if it differs, or a comment. Rows were chosen to be rich in hits. Some 5.4% of all compounds tested hit in one or more screens of this group. Unless noted, the call rests on the fitted dose curve; in most records, active means well fitted curve in the direction sought with a large enough effect; inconclusive means small, poorly fitted or top-dose-only effect, or another doubt; inactive means no such curve, though single readings can be large; an effect the other way counts as inactive or inconclusive.

SMILES | CtBP-E1A blk | Six1-Eya2 blk | RORgamma inh | p53 reactivation | VP16 counter
Cc1ccc(CNc2ccc3c(c2)ncn3C(C)(C)C)cc1 | -11.3 | -22.4 | 1.41µM* | ? | ?
Cc1ccc(-n2nnnc2SCn2nnc3ccccc3c2=O)c(C)c1 | 10.0 | -3.5 | ? | . | 7.08µM*
Cn1nc(C(C)(C)C)cc1C(=O)NCc1ccc2c(c1)OCO2 | -3.3 | 0.3 | -13.0% | -10.7% | 1µM*
Cc1cccc(NC(=O)c2nc[nH]c2C(=O)N[C@@H](CC(C)C)C(=O)OC(C)(C)C)c1 | 0.3 | -3.6 | 5.62µM* | -8.2% | 10µM*
O=C(c1ccccc1)c1ccc2ccccc2c1 | 53.7 | 18.3 | . | . | .
NC(=S)N/N=C/c1c(O)ccc2ccccc12 | . | -90.8* | 1.12µM* | 2.8% | 3.98µM*
CCCSC(=S)c1c(C)[nH]n(-c2ccccc2)c1=O | -0.9 | -9.6 | 0.316µM* | 5.8% | 0.794µM*
CCCc1c(C(=O)N/N=C/c2sccc2C)nnn1-c1nonc1N | 1.7 | -0.3 | ? | -6.0% | 5.62µM*
O=C(NCC1CCCO1)c1ccc(C(=O)NCC2CCCO2)cc1 (stereo not drawn) | -0.5 | -1.4 | 6.0% | 13.8% | 2.5%
Cc1cnn(CCC(=O)NNC(=S)Nc2cccc(Cl)c2)c1 | 8.1 | 2.9 | 0.355µM* | 2.1% | ?
CCOC(=O)c1ccc(NC(=O)CCc2nc(-c3ccc(Cl)cc3)no2)cc1 | 6.3 | -0.4 | 27.6% | -15.0% | -4.8%
O=C(NC(=S)Nc1ccccc1N1CCOCC1)c1ccc(Br)cc1 | -27.8 | -21.2 | . | . | .
CC(=O)c1cccc(NC(=S)NC2CCCCCCC2)c1 | -4.2 | 0.0 | 3.16µM* | -2.6% | 12.6µM*
Cc1cc(C)nc(-n2nc(C)cc2NC(=O)CN2CCCC2)n1 | . | 6.5 | 11.2µM* | -1.7% | -13.3%
O=c1[nH]c(/C=C/c2cccc3ccccc23)nc2ccccc12 | -9.0 | 6.8 | 24.7% | 8.0% | 8.2%
CCN(CC)c1ccc(/C=N/NC(=O)CN2CCCc3ccccc32)cc1 | . | -7.0 | ? | 1.3% | ?
Cc1cc(C)c(NC(=S)NC(NC(=O)c2ccccc2)C(Cl)(Cl)Cl)c(C)c1 (stereo not drawn) | -4.2 | -4.0 | 20µM* | 1.1% | ?
COc1ccc(C2CC(=O)N(C)c3ccccc3S2)cc1OC (stereo not drawn) | 5.3 | 1.5 | 7.94µM* | 5.4% | ?
CC(C)c1c(C(=O)N/N=C/c2cccs2)nnn1-c1nonc1N | 0.7 | -5.0 | ? | 8.7% | -88.2%
O=C(N/N=C1\CCCc2ccccc21)c1cccc([N+](=O)[O-])c1 | 8.6 | 1.4 | ? | 3.9% | 4.1%
CCCn1nnnc1NC(=O)CSc1ccc(Cl)cc1 | 9.0 | -4.6 | 0.891µM* | -2.5% | 2.24µM*
CCCN1CNC(=S)N(c2ccccc2OCC)C1 | -14.8 | 6.0 | 10µM* | -2.0% | ?
CCCC/C=C/[C@H](C)[C@@](C)(COC(=O)c1ccc(Br)cc1)Cc1ccccc1 | . | . | 36.2% | . | 4.4%
C/C(N)=C(/C#N)C(=O)COC(=O)CCCNC(=O)c1ccc(Cl)cc1 | 0.3 | 4.6 | 10.5% | -1.5% | 18.9%
CCN(CC)Cc1cc(Nc2c3ccccc3nc3c4ccccc4n(C)c23)cc(CN(CC)CC)c1O | -1.0 | ? | . | . | .
SMILES | CtBP-E1A blk | Six1-Eya2 blk | RORgamma inh | p53 reactivation | VP16 counter
CCCC[C@]12Cc3cc(C#N)ccc3C(O1)c1c(c3cc(F)ccc3oc1=O)O2 | . | . | -6.4%[10 µM] | . | -5.8%[10 µM]
O=S1(=O)CC(N2CCN(CCO)CC2)CN1Cc1cn(Cc2ccc(F)cc2)nn1 (stereo not drawn) | 1.5 | 6.4 | . | . | .
COCCNC(=O)Cn1cc(C(=S)N2CCOCC2)c2ccccc21 | 12.5 | 0.3 | -17.7% | -0.4% | 1.8%[10 µM]
O=C(Oc1c(Cl)cc(Cl)c2cccnc12)c1ccco1 | -14.4 | -92.3* | 0.282µM* | ? | ?
Fc1ccc(Nc2ccnc(-c3ccccc3C(F)(F)F)n2)cc1 | . | . | 8.8% | . | 1.9%
CON(c1nc(Cl)nc(N(C)C)n1)S(=O)(=O)c1ccc(C)cc1 | -1.3 | 3.7 | -0.8% | 8.3% | -9.1%
O=C1NC2(CCCCC2)N=C1c1ccc(Br)cc1 | 2.2 | -4.1 | 12.6µM* | -3.5% | ?
CC(=O)Nc1ccc(-c2cc(-c3ccccc3)nc(-c3ccccc3)n2)cc1 | 11.6 | 3.6 | 23.8% | -7.8% | -11.1%
Cc1c(-c2ccc(Br)cc2)nc2ccccn12 | -14.8 | -0.3 | 10µM* | ? | ?
Cc1ccc(Cl)cc1NC(=O)C(Cc1ccccc1)N1C(=O)C2C3CCC(C3)C2C1=O (stereo not drawn) | -7.8 | 5.3 | -20.0% | 6.1% | 79.4µM*
CN(C)c1ccc(-c2nc3cc(N)ccc3o2)cc1 | 4.2 | -3.2 | 7.94µM* | -21.4% | 7.08µM*
CCOC(=O)C(C)Sc1ncc(-c2ccccc2)cn1 (stereo not drawn) | 4.8 | 18.1 | 1.0% | 5.4% | -21.1%
CCC(=O)NC(C)c1cc(Cl)c2cccnc2c1O (stereo not drawn) | . | . | . | 12.5% | .
Cc1ccc2oc(=O)c(/C=C(\O)c3ccco3)nc2c1 | 1.4 | 0.0 | 10µM* | ? | ?
CCOC(=O)N1CCN(C(=O)COC(=O)c2oc3ccc(OC)cc3c2C)CC1 | 5.7 | 2.6 | 40.4% | 15.9% | 15.9%
S=c1[nH]nc(C2CCCCC2)n1/N=C/C=C/c1ccccc1 | -7.4 | -10.2 | 0.891µM* | -2.0% | 6.31µM*
COC(=O)C1(C(=O)OC)C[C@@H]2CON=C2[C@H]1c1ccccc1 | . | . | -3.7% | . | 1.5%
CCOc1cc(NC(=S)Nc2ccccc2)c(OCC)cc1NC(=O)c1ccccc1 | -24.1 | -25.6 | 1.78µM* | 3.9% | 10µM*
Cc1ccc(C(=O)N/N=C\c2cccn2C)cn1 | -3.6 | -3.2 | 11.2µM* | ? | ?
C=CCN(c1ccccc1)S(=O)(=O)c1cccc(C(=O)Nc2ccncc2)c1 | 2.7 | 4.5 | . | -2.5% | .
O=C(NN1C(=O)/C(=C/C=C/c2ccco2)SC1=S)c1ccccc1O | ? | -72.3* | -1.7% | 2.2% | 3.1%
CC(=O)c1cccc(NC(=O)c2cnn(-c3ccccc3)c2C)c1 | 10.1 | -5.0 | 3.55µM* | 5.1% | 2.24µM*
CCN(CC)C(=O)c1sc2nc(-c3ccncc3)[nH]c(=O)c2c1C | 4.9 | -0.3 | -9.0% | -0.1% | -7.9%
Cc1ccc(N=Nc2c(N)[nH]n3c(=O)cc(C)nc23)cc1 | ? | ? | 10µM* | 11.6% | -23.8%
COC(=O)c1c(NC(=O)/C=C/c2ccco2)sc2c1CCC2 | 9.8 | 14.4 | 7.7% | -3.5% | -18.0%
CCCn1nnnc1NC(=O)c1cc(Cl)ccc1Cl | 2.7 | 2.2 | 1.58µM* | -6.8% | 2.24µM*
OCC#CCSc1nnc(-c2ccc(Br)cc2)o1 | 3.8 | 0.4 | ? | 2.2% | ?
COc1ccc(CCNC(=S)NC(=O)c2ccccc2)cc1OC | -9.4 | -10.5 | 4.47µM* | 1.4% | 7.08µM*
CCC1=NN2C(=N)/C(=C\c3cccn3-c3ccc(Br)cc3)C(=O)N=C2S1 | . | -1.1 | -0.3% | -1.0% | -13.4%
O=C(Nc1nnc(-c2ccc(Cl)cc2)o1)NC1CCCCC1 | 3.8 | 2.4 | ? | 8.4% | 3.55µM*
